Experimental findings from PubChem BioAssay (NCI) are described below.

The nature of experiment [1]: NCI Yeast Anticancer Drug Screen. Data for the rad50 strain (AID 155).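 Further: 0% = growth of vehicle-only cultures of the same strain.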 As to conditions: S. cerevisiae rad50 strain growth inhibition, stronger effect = higher value. Put shortly: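 Relative growth inhibition (compound vs vehicle) was measured in yeast with a defined repair-gene alteration.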
The nature of experiment [2]: NCI Yeast Anticancer Drug Screen. Data for the mec2-1 strain (AID 157). As to conditions: S. cerevisiae mec2-1 strain, stronger effect = higher value. The procedure, abridged:
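Yeast mec2-1 mutant treated with compound. Readout: growth inhibition vs vehicle controls.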

Experiment [3] in a line: NCI Yeast Anticancer Drug Screen. Data for the sgs1 mgt1 strain (AID 161).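 Further: 0% = growth of cultures given vehicle only.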 Particulars: S. cerevisiae sgs1 mgt1 strain, stronger effect = higher value. The procedure, abridged:
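Genetically altered yeast, compound exposure, growth inhibition relative to vehicle.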

A short description of experiment [4]: NCI Yeast Anticancer Drug Screen. Data for the cln2 rad14 strain (AID 165).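 Further: 0% = growth equal to vehicle treated cultures.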 As to conditions: S. cerevisiae cln2 rad14 strain, stronger effect = higher value. The procedure, abridged:
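cln2 rad14 yeast strain; compound exposure; growth inhibition read vs vehicle controls.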

A short description of experiment [5]: NCI Yeast Anticancer Drug Screen. Data for the bub3 strain (AID 167). Particulars: S. cerevisiae bub3 mutant strain, stronger effect = higher value. The procedure, abridged: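 Screening used yeast with an engineered genetic alteration affecting cell cycle control. Compound-exposed cultures were compared with vehicle cultures, and reduced growth was taken as inhibition.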

Experiment [6] is described as follows: NCI Yeast Anticancer Drug Screen. Data for the mlh1 rad18 strain (AID 175). Particulars: S. cerevisiae mlh1 rad18 strain growth inhibition, stronger effect = higher value. The procedure, abridged: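 Yeast w/ defined DNA-repair lesions; compound exposure; growth vs vehicle controls → % inhibition.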
[7] abbreviates: at 5.0 µM (retest, dose inferred, filed as 0.5).
The mark [8] stands for this setting: at 50.0 µM (retest, dose inferred, filed as 5.0).

About 79,000 compounds went through this panel and 15% of them were active in at least one assay; those are over-represented in the sample as a whole. Values without a mark were called inactive. Activity calls are given as the source filed them. No stated cut-off is given here; in the data, active means growth inhibition above about 70%; inactive means the rest. Where a SMILES comes first, the peptide text is derived from it. The star is where a group is joined. Fmoc = O=C(OCC1c2ccccc2-c2ccccc21)*; Boc = CC(C)(C)OC(=O)*

Consider `COc1ccc2nc3cc(Cl)ccc3c(NCCCCCCNc3c4ccc(Cl)cc4nc4ccc(OC)nc34)c2n1`, for which the growth inhibition in experiment [1] (setting [7]) is 5%; in experiment [1] (setting [8]), 87% (active); in experiment [1] (at 50.0 µM), 96.9% (active); in experiment [2] (setting [7]), 6%; in experiment [2] (setting [8]), 74% (active); in experiment [2] (at 50.0 µM), 98.2% (active). In addition, the growth inhibition in experiment [3] (setting [7]) is 5%; in experiment [3] (setting [8]), 82% (active); in experiment [3] (at 50.0 µM), 98.2% (active); in experiment [4] (setting [7]), 4%; in experiment [4] (setting [8]), 80% (active); in experiment [4] (at 50.0 µM), 91.5% (active). For the same compound, the growth inhibition was 3% in experiment [5] (setting [7]); 92% (active) in experiment [5] (setting [8]); 96.8% (active) in experiment [5] (at 50.0 µM); 2% in experiment [6] (setting [7]); 82% (active) in experiment [6] (setting [8]); 96.5% (active) in experiment [6] (at 50.0 µM).

Take `O=C(O)/C=C\C(=O)Nc1ccc2c(c1)C(=O)c1cc(F)ccc1-2`: the growth inhibition is 10% in experiment [1] (setting [7]); 20% in experiment [1] (setting [8]); 29% in experiment [1] (at 50.0 µM); -1% in experiment [2] (setting [7]); -7% in experiment [2] (setting [8]); -2.7% in experiment [2] (at 50.0 µM). Further, the growth inhibition in experiment [3] (setting [7]) was -4%; in experiment [3] (setting [8]), 19%; in experiment [3] (at 50.0 µM), -5.2%; in experiment [4] (setting [7]), -6%; in experiment [4] (setting [8]) it was 6%; in experiment [4] (at 50.0 µM) it was 68.2%. In addition, the growth inhibition in experiment [5] (setting [7]) was -2%; in experiment [5] (setting [8]), 2%; in experiment [5] (at 50.0 µM) it was -36.6%; in experiment [6] (setting [7]), 8%; in experiment [6] (setting [8]), 17%; in experiment [6] (at 50.0 µM), 4.5%.

As for `COc1cc(OC)c(C(=O)[O][Sn]([c]2ccccc2)([c]2ccccc2)[c]2ccccc2)cc1OC`, the growth inhibition in experiment [1] (setting [7]) is 100% (active); in experiment [1] (setting [8]), 98% (active); in experiment [1] (at 50.0 µM) it was 98.4% (active); in experiment [2] (setting [7]), 100% (active); in experiment [2] (setting [8]) it was 100% (active); in experiment [2] (at 50.0 µM) it was 96.3% (active). The growth inhibition in experiment [3] (setting [7]) is 99% (active); in experiment [3] (setting [8]) it was 99% (active); in experiment [3] (at 50.0 µM), 97.3% (active); in experiment [4] (setting [7]), 99% (active); in experiment [4] (setting [8]) it was 99% (active); in experiment [4] (at 50.0 µM), 90.5% (active). For the same compound, the growth inhibition in experiment [5] (setting [7]) was 96% (active); in experiment [5] (setting [8]), 99% (active); in experiment [5] (at 50.0 µM) it was 96.1% (active); in experiment [6] (setting [7]), 99% (active); in experiment [6] (setting [8]), 100% (active); in experiment [6] (at 50.0 µM), 96.7% (active).

In the case of `Cc1ccc(-c2oc(C=Nc3ccccc3)c([N+](=O)[O-])c2-c2ccc(C)cc2)cc1`, the growth inhibition in experiment [1] (setting [7]) was 11%; in experiment [1] (setting [8]), 72% (active); in experiment [1] (at 50.0 µM), 73.3% (active); in experiment [2] (setting [7]), 13%; in experiment [2] (setting [8]), 70% (active); in experiment [2] (at 50.0 µM) it was 64.5%. Further, the growth inhibition in experiment [3] (setting [7]) is 26%; in experiment [3] (setting [8]) it was 73% (active); in experiment [3] (at 50.0 µM), 70.9% (active); in experiment [4] (setting [7]) it was 36%; in experiment [4] (setting [8]) it was 74% (active); in experiment [4] (at 50.0 µM), 42.2%. Besides, the growth inhibition in experiment [5] (setting [7]) is 46%; in experiment [5] (setting [8]), 95% (active); in experiment [5] (at 50.0 µM), 41.7%; in experiment [6] (setting [7]), 52%; in experiment [6] (setting [8]), 91% (active); in experiment [6] (at 50.0 µM) it was 75.8% (active).

Take `NCCCC(=O)NC(Cc1cnc[nH]1)C(=O)O` (stereo not given): the growth inhibition is 0% in experiment [1] (setting [7]); -5% in experiment [1] (setting [8]); -1.3% in experiment [1] (at 50.0 µM); -6% in experiment [2] (setting [7]); -4% in experiment [2] (setting [8]); 29.4% in experiment [2] (at 50.0 µM). In addition, the growth inhibition is 1% in experiment [3] (setting [7]); -11% in experiment [3] (setting [8]); 11.8% in experiment [3] (at 50.0 µM); 1% in experiment [4] (setting [7]); -2% in experiment [4] (setting [8]); 32.5% in experiment [4] (at 50.0 µM). Also, the growth inhibition was -4% in experiment [5] (setting [7]); -1% in experiment [5] (setting [8]); 2.75% in experiment [5] (at 50.0 µM); -11% in experiment [6] (setting [7]); -37% in experiment [6] (setting [8]); -6.45% in experiment [6] (at 50.0 µM).

On to `OC(c1cc(-c2ccccc2)nc2cc(Cl)ccc12)C1CCCCN1` (stereo not given), for which the growth inhibition in experiment [1] (setting [7]) was -2%; in experiment [1] (setting [8]), -3%; in experiment [1] (at 50.0 µM), 8.7%; in experiment [2] (setting [7]), -3%; in experiment [2] (setting [8]), 3%; in experiment [2] (at 50.0 µM), 26.1%. In addition, the growth inhibition is -1% in experiment [3] (setting [7]); -2% in experiment [3] (setting [8]); 37% in experiment [3] (at 50.0 µM); -5% in experiment [4] (setting [7]); -4% in experiment [4] (setting [8]); 15% in experiment [4] (at 50.0 µM). Further, the growth inhibition in experiment [5] (setting [7]) is -2%; in experiment [5] (setting [8]), -5%; in experiment [5] (at 50.0 µM) it was 75% (active); in experiment [6] (setting [7]) it was -2%; in experiment [6] (setting [8]), -3%; in experiment [6] (at 50.0 µM), 53.6%.

For `CC(C)(C)OC(=O)NCCCCC(NC(=O)OCC1c2ccccc2-c2ccccc21)C(=O)N1CCCC1C(=O)NCC(N)=O` (stereo not drawn) (Fmoc-Lys(Boc)-Pro-Gly-NH2; configuration not given here), the growth inhibition in experiment [1] (setting [7]) was 10%; in experiment [1] (setting [8]) it was 98% (active); in experiment [1] (at 50.0 µM), 86.8% (active); in experiment [2] (setting [7]) it was 13%; in experiment [2] (setting [8]), 95% (active); in experiment [2] (at 50.0 µM), 94.4% (active). In addition, the growth inhibition in experiment [3] (setting [7]) is 5%; in experiment [3] (setting [8]), 89% (active); in experiment [3] (at 50.0 µM), 90.3% (active); in experiment [4] (setting [7]), 10%; in experiment [4] (setting [8]) it was 91% (active); in experiment [4] (at 50.0 µM), 82.8% (active). Also, the growth inhibition in experiment [5] (setting [7]) is -10%; in experiment [5] (setting [8]), 97% (active); in experiment [5] (at 50.0 µM) it was 93.1% (active); in experiment [6] (setting [7]), 19%; in experiment [6] (setting [8]) it was 97% (active); in experiment [6] (at 50.0 µM) it was 93.3% (active).

`CC1(c2ccccc2)Nc2ccccc2C1=Nc1ccccc1` (stereo not given): the growth inhibition was -1% in experiment [1] (setting [7]); 34% in experiment [1] (setting [8]); 93.5% (active) in experiment [1] (at 50.0 µM); -4% in experiment [2] (setting [7]); 30% in experiment [2] (setting [8]); 97.7% (active) in experiment [2] (at 50.0 µM). Besides, the growth inhibition in experiment [3] (setting [7]) is -3%; in experiment [3] (setting [8]) it was 54%; in experiment [3] (at 50.0 µM) it was 96.3% (active); in experiment [4] (setting [7]), -8%; in experiment [4] (setting [8]), 75% (active); in experiment [4] (at 50.0 µM) it was 97.2% (active). Also, the growth inhibition was -7% in experiment [5] (setting [7]); 77% (active) in experiment [5] (setting [8]); 95.8% (active) in experiment [5] (at 50.0 µM); -2% in experiment [6] (setting [7]); 86% (active) in experiment [6] (setting [8]); 97.3% (active) in experiment [6] (at 50.0 µM).

Turning to `CN(C)C(=S)N/N=C/c1ccccn1`, the growth inhibition in experiment [1] (setting [7]) was 94% (active); in experiment [1] (setting [8]) it was 98% (active); in experiment [1] (at 50.0 µM), 98.7% (active); in experiment [2] (setting [7]) it was 95% (active); in experiment [2] (setting [8]) it was 98% (active); in experiment [2] (at 50.0 µM), 98.9% (active). For the same compound, the growth inhibition in experiment [3] (setting [7]) is 95% (active); in experiment [3] (setting [8]) it was 99% (active); in experiment [3] (at 50.0 µM) it was 98.4% (active); in experiment [4] (setting [7]) it was 95% (active); in experiment [4] (setting [8]), 99% (active); in experiment [4] (at 50.0 µM) it was 98.3% (active). Also, the growth inhibition in experiment [5] (setting [7]) is 95% (active); in experiment [5] (setting [8]), 97% (active); in experiment [5] (at 50.0 µM) it was 99% (active); in experiment [6] (setting [7]), 95% (active); in experiment [6] (setting [8]), 98% (active); in experiment [6] (at 50.0 µM), 98.8% (active).

As to `CC(=O)N(C1=CC(=O)c2ccccc2C1=O)c1ccc(C)cc1`, the growth inhibition in experiment [1] (setting [7]) is 16%; in experiment [1] (setting [8]) it was 99% (active); in experiment [1] (at 50.0 µM), 98.4% (active); in experiment [2] (setting [7]) it was 31%; in experiment [2] (setting [8]) it was 97% (active); in experiment [2] (at 50.0 µM), 69.2%. The growth inhibition in experiment [3] (setting [7]) is 36%; in experiment [3] (setting [8]) it was 93% (active); in experiment [3] (at 50.0 µM), 91.6% (active); in experiment [4] (setting [7]), 5%; in experiment [4] (setting [8]) it was 46%; in experiment [4] (at 50.0 µM) it was 57.3%. The growth inhibition in experiment [5] (setting [7]) was 37%; in experiment [5] (setting [8]) it was 94% (active); in experiment [5] (at 50.0 µM), 93.5% (active); in experiment [6] (setting [7]) it was 27%; in experiment [6] (setting [8]), 97% (active); in experiment [6] (at 50.0 µM), 58.1%.
